Data published in PubChem BioAssay (NCI).
About 79,000 compounds went through this panel and 15% of them were active in at least one assay; those are over-represented in the sample as a whole. Calls of active or inactive are those of the source. Cut-off read from the data, not from the text of the source: active = growth inhibition above about 70%; inactive = the rest.

Tests used:
[1] = NCI Yeast Anticancer Drug Screen. Data for the rad50 strain (AID 155);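 note: 0% = growth of vehicle-only cultures of the same strain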; details: S. cerevisiae rad50 strain growth inhibition; at 50.0 µM; stronger effect = higher value
Summary of the method: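 Readout: growth inhibition relative to vehicle-treated cultures. Compound exposure was carried out in a genetically defined yeast strain deficient in DNA damage repair.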

[2] = NCI Yeast Anticancer Drug Screen. Data for the mec2-1 strain (AID 157); details: S. cerevisiae mec2-1 strain, at 50.0 µM, stronger effect = higher value
Summary of the method: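 Using mec2-1 yeast: add compound, measure growth, express inhibition versus vehicle-treated cultures.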

[3] = NCI Yeast Anticancer Drug Screen. Data for the cln2 rad14 strain (AID 165);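 note: 0% = growth equal to vehicle treated cultures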; details: S. cerevisiae cln2 rad14 strain, at 50.0 µM, stronger effect = higher value
Summary of the method: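 Yeast strain cln2 rad14, bearing defects in cell cycle control and DNA repair, serves as the test system; values reflect growth inhibition compared with vehicle.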

[4] = NCI Yeast Anticancer Drug Screen. Data for the bub3 strain (AID 167); details: S. cerevisiae bub3 mutant strain, at 50.0 µM, stronger effect = higher value
Summary of the method: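 Readout: yeast growth inhibition, expressed relative to vehicle-only wells. The test organism is a mutant strain from a panel with lesions in DNA repair or checkpoint genes.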

[5] = NCI Yeast Anticancer Drug Screen. Data for the mlh1 rad18 strain (AID 175); details: S. cerevisiae mlh1 rad18 strain growth inhibition; at 50.0 µM; stronger effect = higher value
Summary of the method: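 Steps: expose repair-defective yeast to compound; measure growth; express inhibition against vehicle-treated controls.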

[6] = NCI Yeast Anticancer Drug Screen. Data for the sgs1 mgt1 strain (AID 161);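 note: 0% = growth of cultures given vehicle only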; details: S. cerevisiae sgs1 mgt1 strain, at 50.0 µM, stronger effect = higher value
Summary of the method: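 Yeast cells carrying a defined DNA-repair defect were exposed to test compounds. Growth inhibition was measured relative to vehicle-treated controls.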

Measured: growth inhibition

CCC1CN2CCc3cc(OC)c(OC)cc3C2CC1C#N (stereo not given)
inactive: [1] 15.4% | [2] 9.2% | [3] 21.1% | [4] 12.1% | [5] 23.1%

C=CCNC(=O)C[n+]1cccc(C(=O)Nc2ccccc2)c1
inactive: [1] 1.65% | [2] -18.2% | [3] 23.2% | [4] 5.95% | [5] -0.95%

CC1(CO)CSC(Nc2ccc(Cl)c(Cl)c2)=N1 (stereo not given)
inactive: [1] 19.1% | [2] -12.9% | [3] 32.5% | [4] 20.1% | [5] 19.1%

C/C(C[n+]1ccccc1)=N\N=C(N)N
inactive: [1] -18.8% | [2] -9.05% | [3] -20.5% | [4] -5.35% | [5] -9.2%

c1cc2cc(C3=NCCN3)[nH]c2cc1C1=NCCN1
inactive: [1] 12.8% | [2] 35.4% | [3] 43.5% | [4] 18.6% | [5] 26.2%

COc1ccc(/C=N/O)cc1OC
inactive: [1] -1.8% | [2] 14.8% | [3] 11.8% | [4] 10.9% | [5] 5.95%

c1ccc(-c2nnc(-c3ccccn3)c3c2C[C@@H]2C[C@@H]4Cc5c(-c6ccccn6)nnc(-c6ccccn6)c5[C@@H]4[C@H]32)nc1
inactive: [1] -4.95% | [2] 0.1% | [3] 9.25% | [4] 10.3% | [5] -17.4%

CC12CCC3c4ccc(OC(=O)c5ccccc5)cc4CCC3C1CC(O)C2 (stereo not given)
inactive: [1] -5.5% | [2] 38.1% | [3] 42.7% | [4] 69.6% | [5] 11.9%

CN1CC2=C(NC(=S)NC2c2ccccc2Cl)/C(=C/c2ccccc2Cl)C1 (stereo not given)
inactive: [1] 14.7% | [2] 13.2% | [3] 10.6% | [4] 61.8% | [5] -5.15%

O=C(O)c1c2c(cc3c(=O)c4ccccc4[nH]c13)CCCC2
inactive: [1] -5.65% | [2] -16.4% | [3] 7.25% | [4] -15.7% | [5] 5.2%

CSc1nc(NN)c([N+](=O)[O-])c(SC)n1
inactive: [1] -7.55% | [2] -0.7% | [3] -2.65% | [4] -14.5% | [5] 15.6%

O=C(N/N=C\c1ccc([N+](=O)[O-])cc1)Nc1ccc2ccccc2c1
inactive: [1] 3.15% | [2] 8.1% | [3] 8.3% | [4] 25.2% | [5] 14.1%

COC(=O)C1=CN=C(C(=O)OC)NN1
inactive: [1] 13.9% | [2] 0.25% | [6] -8.6% | [4] -4.45% | [5] 3.15%

CCOC(=O)/C(C#N)=N\Nc1ccccc1
inactive: [1] -15.5% | [2] 14.6% | [3] -25.3% | [4] -1.85% | [5] -12.9%

O=C1/C(=C2\CCc3ccccc32)Cc2ccccc21
inactive: [1] 14.1% | [2] 5.65% | [3] -1.7% | [4] 34.6% | [5] 8.15%

C/C(=N\NC(=O)CC(=O)Nc1ccccc1Cl)c1cc2cc(N=Nc3ccccc3Cl)ccc2oc1=O
inactive: [1] -17.1% | [2] 0.7% | [3] 4.4% | [4] -4.05% | [5] -13.6%

O=C(N/N=C(/c1nc2ccc(Cl)cc2[nH]c1=O)C(O)c1ccc(Cl)cc1Cl)c1ccncc1 (stereo not given)
inactive: [1] 12.5% | [2] 10.2% | [3] -34.6% | [4] -3.6% | [5] 23.1%

CSc1ncc(Br)c(Sc2nccn2C)n1
inactive: [1] 11.4% | [2] 7.3% | [3] 4.7% | [4] -12% | [5] 2.85%

CC(C)/C(=N\[N+](C)(C)C)c1ccccc1
inactive: [1] 0.4% | [2] -22.8% | [3] -3.05% | [4] -22.7% | [5] 5.15%

CCSc1[nH]c(NC(=NC(C)C)NC(=O)c2ccccc2)c(C(N)=O)c1C(N)=O
inactive: [1] 2.75% | [2] 1.35% | [3] 9.3% | [4] -4.75% | [5] 18.6%

COC(=O)CCC1(CCC(=O)OC)CCCCCCC(CCC(=O)OC)(CCC(=O)OC)C(=O)C1=O
inactive: [1] -11.6% | [2] -0.5% | [3] -2.45% | [4] 5.25% | [5] 19.8%

OCC(O)C(O)C(CN=Cc1ccccc1O)N=Cc1ccccc1O (stereo not given)
inactive: [1] 5.05% | [2] 1% | [3] -26.1% | [4] 12.9% | [5] -2.45%

C[n+]1ccccc1/C=C/c1csc2ccccc12
inactive: [1] -0.85% | [2] 5.35% | [3] -11.8% | [4] -0.6% | [5] -3.8%

O=C1/C(=C/c2ccc(O)cc2)CCC1CNc1ccc(Cl)cc1 (stereo not given)
inactive: [1] 14.8% | [2] 12.6% | [3] 18.1% | [4] 5.55% | [5] 39.9%

C[Si](C)(CNCCN)O[Si](C)(C)CNCCN
inactive: [1] 6.3% | [2] -18.8% | [3] 13.1% | [4] 5.9% | [5] 13.3%

COc1cc(C(C#N)NNc2nc(C)cc(=O)[nH]2)cc(OC)c1OC (stereo not given)
inactive: [1] -25.6% | [2] -2.75% | [3] -5.35% | [4] -23.9% | [5] -12.9%

COC(=O)C1(Br)c2ccccc2-c2ccccc21
inactive: [1] -3.15% | [2] 17.7% | [3] -22.4% | [4] 8.5% | [5] -9.3%

O=c1c2cccnc2cc(-c2ccccc2)n1CCO
inactive: [1] -27.5% | [2] -12.3% | [3] 4.55% | [4] 3.3% | [5] -4.15%

CCOc1ccccc1NC(=O)CC1SC(=Nc2ccc([N+](=O)[O-])cc2)NC1=O (stereo not given)
inactive: [1] 24.6% | [2] 20.9% | [3] 10.9% | [4] -13.3% | [5] -12.8%

CON(C)c1nc(N)c(C#N)c(C#N)c1C#N
inactive: [1] 4.35% | [2] -23.7% | [3] 13.4% | [4] 15% | [5] 7.45%

Clc1ccccc1C1OCCCO1
inactive: [1] -0.95% | [2] 15.1% | [3] -29.8% | [4] -8.1% | [5] -6.1%

Cc1ccc(N=C(NN(C)C)C(c2ccccc2)c2ccccc2)cc1
inactive: [1] 2.55% | [2] -20.1% | [3] -18.9% | [4] 15.4% | [5] -14.2%

CN1CC2=C(NC(=S)NC2c2ccccc2)/C(=C/c2ccccc2)C1 (stereo not given)
inactive: [1] -14.5% | [2] -8.75% | [3] 6.8% | [4] 22.4% | [5] -13.2%

CCCCNC(C)=O
inactive: [1] 4.5% | [2] -9.15% | [3] -21.6% | [4] -0.95% | [5] -1.7%

O=C(Nc1ccc(Cl)cc1[N+](=O)[O-])Oc1ccc(-c2ccccc2)cc1
inactive: [1] 23.4% | [2] 58.5% | [3] 8.3% | [5] 66%
active: [4] 78.8%

COC(=O)C(/C(=N/N)C(=O)Nc1cccc(O)c1)c1nc2ccccc2[nH]c1=O (stereo not given)
inactive: [1] -39.1% | [2] -7.65% | [3] -15.2% | [4] -39.1% | [5] -34.4%

O=C1CCC(=O)N1CCc1cccc2ccccc12
inactive: [1] 5.45% | [2] -1.1% | [3] 5.4% | [4] 2.4% | [5] -9.35%

C=CCN=C1NC(=O)C(CC(=O)Nc2cccc(Cl)c2)S1 (stereo not given)
inactive: [1] -41% | [2] -25% | [3] 6.85% | [4] -36.5% | [5] -22.4%

CC(C)c1ccc(Cc2ccc(C(C)C)c(NC(=O)C(=O)Cc3cnc4ccccc4n3)c2C(C)C)c(C(C)C)c1NC(=O)C(=O)Cc1cnc2ccccc2n1
inactive: [1] -28.4% | [2] -18.4% | [3] 14.3% | [4] -13.2% | [5] -28.8%

O=c1[nH]c(Nc2ccc(F)c(Cl)c2)nc2nc[nH]c12
inactive: [1] 4.4% | [2] 6.85% | [3] -4.75% | [4] 2.55% | [5] -23.7%

CC(=O)N1C(=O)C(C)(C2=CC(=O)c3ccccc3C2=O)c2ccc(Br)cc21 (stereo not given)
active: [1] 76.8% | [6] 73.7% | [3] 71.8% | [4] 87%
inactive: [5] 67.2%

CCCOc1ccc(C(=O)O)cc1
inactive: [1] 10.8% | [6] 6.3% | [3] -2% | [4] -14.8% | [5] 4.15%

CCn1c2ccccc2c2ccc(N=Cc3ccc4ccccc4c3)cc21
inactive: [1] 5.65% | [6] -7.3% | [3] -14% | [4] 14.3% | [5] 1.3%

Cc1ccccc1C1(O)c2cccc3cccc(c23)C1(O)c1ccccc1C (stereo not given)
inactive: [1] 2.95% | [6] -7.45% | [3] -10.9% | [4] 10.9% | [5] -22.4%

O=C(/C=N\O)c1ccncc1
inactive: [1] -13.8% | [6] -30.8% | [3] -16.1% | [4] -8.65% | [5] -35.7%

CCCCSC1=NCCN1
inactive: [1] 14.8% | [6] -3.9% | [3] 5.5% | [4] 5.25% | [5] 10.5%
